Each structure is given as a SMILES string. Among all 2,400 compounds or so, about 95 (4%) were called active. About 3% were inconclusive and are not listed.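 How the source made its calls: active means compounds lowering signal whose fitted AC50 is at most ten times the top tested dose; inconclusive means flat fit with moderate inhibition, or poor curve fit; inactive means the rest.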 A selection follows. Measured potencies and affinities stand elsewhere.

This assay in a line: GFP reporter loss versus dox-driven RFP – NIH3T3 R4 cells, cherry-pick, set 3, dose response (AID 493083).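 Further: 0% = neutral control wells and -100% = didemnin B positive control.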 Conditions: NIH3T3 R4 HSF-1 GFP reporter, heat shock, 48 h; series mostly up to 19.5 µM; activity change, negative = inhibition: at the top concentration.
Consider `NS(=O)(=O)c1ccc(CCNC(=O)c2ccc(C#CC3(O)CCCCC3)cc2)cc1`, for which the “activity change, negative = inhibition” value was -11% (inactive).

As to `COc1cccc(/C=N/NC(=O)c2cnccn2)c1`, the “activity change, negative = inhibition” value is -11.7% (inactive).

For `CC1CCN(CC(=O)c2cccs2)CC1`, the “activity change, negative = inhibition” value is -0.687% (inactive).

In the case of `N/C(=N\OC(=O)Cc1ccccc1[N+](=O)[O-])c1cccnc1`, the “activity change, negative = inhibition” value is -2.18% (inactive).

On to `COc1cc(NS(=O)(=O)c2ccc(C)cc2)c2ncccc2c1`, for which the “activity change, negative = inhibition” value was 152% (inactive).

Turning to `Cc1ccc(S(=O)(=O)c2ccc(Oc3ccccc3)cc2)cc1`, the “activity change, negative = inhibition” value is 6.62% (inactive).

`O=C(Cc1ccc(O)cc1)NC1CCCCCC1`: the “activity change, negative = inhibition” value was 2.64% (inactive).

Consider `Fc1ccc(-c2nc3c(-c4ccc(Cl)cc4)cnn3cc2CCN2CCOCC2)cc1`, for which the “activity change, negative = inhibition” value was 6.99% (inactive).

With `COc1ccc(-n2cc([N+](=O)[O-])c(=O)c3ccc(Cl)cc32)cc1`, the “activity change, negative = inhibition” value is -4.31% (inactive).

With `O=[N+]([O-])c1ccc(O)c(C=Nc2ccc3oc(Cc4ccc(Cl)cc4)nc3c2)c1`, the “activity change, negative = inhibition” value was 2.32% (inactive).

As to `CC(=O)c1ccc(OCC(O)CN2CCN(Cc3ccc4c(c3)OCO4)CC2)cc1` (stereo not given), the “activity change, negative = inhibition” value was -11.3% (inactive).

Consider `COc1ccc(C(=O)NC(=S)NNC(=O)c2ccco2)cc1`, for which the “activity change, negative = inhibition” value is -5.87% (inactive).

For the compound `CNC(=S)N(CCc1c(C)[nH]c2ccc(C)cc12)Cc1cc(OC)c(OC)c(OC)c1`, the “activity change, negative = inhibition” value was 6.85% (inactive).

On to `CC1CCC2(CC1)N=C(N)Nc1nc3ccccc3n12` (stereo not given), for which the “activity change, negative = inhibition” value is 22.7% (inactive).

With `COc1ccc(C(=O)NNC(=O)c2ccccn2)cc1`, the “activity change, negative = inhibition” value is 1.89% (inactive).

As for `COc1ccc(OC)c(-c2cc(C(=O)N/N=C/c3cc(OC)c(OC)cc3OC)c3ccccc3n2)c1`, the “activity change, negative = inhibition” value is 6.57% (inactive).

Turning to `CC(C)Nc1nnc(Sc2ccc(Cl)cc2[N+](=O)[O-])s1`, the “activity change, negative = inhibition” value was 6.78% (inactive).

For the compound `Cc1ccc2nc(CSc3nc(C)ccc3C#N)[nH]c2c1`, the “activity change, negative = inhibition” value is 5.73% (inactive).

Consider `CC(/C=C/c1ccc2c(c1)OCO2)=N/NC(=O)c1ccncc1`, for which the “activity change, negative = inhibition” value was 25.8% (inactive).

`COCCN(C(=S)Nc1c(C)cccc1C)C(C)c1cccnc1` (stereo not given): the “activity change, negative = inhibition” value was -2.92% (inactive).

In the case of `COCCCn1c(-c2ccco2)nc2ccccc2c1=O`, the “activity change, negative = inhibition” value is -0.204% (inactive).

As for `N#Cc1c(N)n(-c2ccccc2N)c2nc3ccccc3nc12`, the “activity change, negative = inhibition” value was -3.31% (inactive).

For the compound `COc1ccccc1C(=O)NCC(=O)N/N=C/c1ccc2c(c1)OCO2`, the “activity change, negative = inhibition” value is 3.39% (inactive).

As for `NS(=O)(=O)c1ccc(NC2=CC(=O)C(=O)c3ccccc32)cc1`, the “activity change, negative = inhibition” value was -26% (inactive).

As to `CN(Cc1nc(-c2ccccc2)no1)C(=O)c1ccc2c(c1)OCO2`, the “activity change, negative = inhibition” value is 2.75% (inactive).

Turning to `COc1cccc(-c2c(NC(C)=O)n(C)c3ccccc3c2=O)c1`, the “activity change, negative = inhibition” value is -3.87% (inactive).

In the case of `COc1ccc(NC(=O)c2cc(CN3C(=O)c4ccccc4C3=O)ccc2OC)cn1`, the “activity change, negative = inhibition” value was 3.72% (inactive).

On to `COc1ccc(/C=N/NC(=O)c2cc(-c3cccn3C)n[nH]2)cc1OC`, for which the “activity change, negative = inhibition” value is 1.97% (inactive).

Regarding `C=CCn1c(CCCNC(=O)C(C)(C)C)nc2ccccc21`, the “activity change, negative = inhibition” value is 5.13% (inactive).

With `Cc1ccc(NC(=S)NC2CC3CCC(C2)N3Cc2ccco2)cc1C` (stereo not given), the “activity change, negative = inhibition” value was 2.77% (inactive).

Regarding `COc1ccc(N2CCN(C(=O)c3ccc(NS(=O)(=O)c4ccccc4)cc3)CC2)cc1`, the “activity change, negative = inhibition” value is 21.2% (inactive).

Consider `COC(=O)c1cc2ccsc2n1Cc1nc(-c2ccc(Cl)cc2)oc1C`, for which the “activity change, negative = inhibition” value was 3.21% (inactive).

As for `COc1ccccc1/C=C/CN1CCC(Oc2cc(C(=O)NC3CC3)ccc2OC)CC1`, the “activity change, negative = inhibition” value is 7.7% (inactive).

`CC(NO)/C(=N\O)c1cccs1` (stereo not given): the “activity change, negative = inhibition” value was 1.92% (inactive).

For `COC(=O)C1=C(C(=O)OC)[C@@H]2N(C)c3ccccc3[C@@]23C[C@@H](C(=O)OC)N(C(=O)CC(C)C)C3=N1`, the “activity change, negative = inhibition” value was 0.888% (inactive).

On to `CCN1CCN(CCNC(=O)CCCCCn2c(=O)[nH]c3cc(C(=O)OC)ccc3c2=O)CC1`, for which the “activity change, negative = inhibition” value is -7.53% (inactive).

In the case of `O=C(COC(=O)c1ccccc1SCC(=O)N1CCCC1)NC1CCS(=O)(=O)C1` (stereo not given), the “activity change, negative = inhibition” value is 1.73% (inactive).

Consider `Cc1ccc(S(=O)(=O)N2CCCC(C(=O)NCCc3ccc4c(c3)OCO4)C2)cc1` (stereo not given), for which the “activity change, negative = inhibition” value is 13.8% (inactive).

`FC(F)Oc1ccc(NC(=S)NNc2ccnc3cc(Cl)ccc23)cc1`: the “activity change, negative = inhibition” value is 39.7% (inactive).

`Cc1ccc(-n2ncc(Br)c(Br)c2=O)cc1`: the “activity change, negative = inhibition” value was -70.3% (inactive).

For the compound `CCc1ccc(C(=O)Cn2ncc(Cl)c(Cl)c2=O)cc1`, the “activity change, negative = inhibition” value is -74.6% (inactive).

Turning to `CCCCCn1c(SCC(=O)CC(=O)OCC)nc2cc(C(=O)N3CCC(C(N)=O)CC3)ccc2c1=O`, the “activity change, negative = inhibition” value was -1.23% (inactive).

`CC(=O)Nc1cc[n+](C(C)C(=O)c2ccccc2)cc1` (stereo not given): the “activity change, negative = inhibition” value is -10.5% (inactive).

For the compound `COc1cccc(-n2ccnc2SCC(=O)Nc2ccccc2F)c1`, the “activity change, negative = inhibition” value is 9.89% (inactive).

As to `O=C(CCc1ccccc1)Nc1cccc([N+](=O)[O-])c1`, the “activity change, negative = inhibition” value was 9.15% (inactive).

For the compound `O=C(NN=C1CCCCCCCCCCC1)c1ccccc1F`, the “activity change, negative = inhibition” value is 4.34% (inactive).

As to `COc1ccc(-n2nc(C(=O)NCC(=O)NCc3ccccc3OC)c3ccccc3c2=O)c(OC)c1`, the “activity change, negative = inhibition” value was -1.43% (inactive).

For the compound `O=C(NC1CCCCC1)C(c1ccco1)N(C(=O)c1csnn1)c1ccc(Cl)cc1` (stereo not given), the “activity change, negative = inhibition” value was 0.074% (inactive).

Regarding `CCC(C)NC(=O)C1(C)CCC(=O)N1Cc1ccccc1OC` (stereo not given), the “activity change, negative = inhibition” value was -0.568% (inactive).

Turning to `O=C(O)CSc1nc(-c2ccccc2)nc2c1oc1ccccc12`, the “activity change, negative = inhibition” value was -7.46% (inactive).

Regarding `CNC(=O)c1ccsc1NC(=O)c1ccc(Cl)s1`, the “activity change, negative = inhibition” value was -0.254% (inactive).

Regarding `Cc1ccc(OCC(=O)NCCNC(=O)c2ccco2)cc1C`, the “activity change, negative = inhibition” value was -0.642% (inactive).

Regarding `CCCCn1c(SCC(=O)NCc2ccco2)nc2c(sc3ccccc32)c1=O`, the “activity change, negative = inhibition” value was -2.75% (inactive).

As for `COc1ccc(C2=NN(S(C)(=O)=O)C(c3cccs3)C2)cc1OC` (stereo not given), the “activity change, negative = inhibition” value is 0.996% (inactive).

In the case of `O=C(CCl)N1N=C(c2cccs2)CC1c1ccco1` (stereo not given), the “activity change, negative = inhibition” value was 111% (inactive).

For `Cn1c(=O)c2ccccc2n(Cc2ccccc2Cl)c1=O`, the “activity change, negative = inhibition” value is 62.4% (inactive).

For the compound `COc1c([N+](=O)[O-])c(=O)oc2ccccc12`, the “activity change, negative = inhibition” value was -1.45% (inactive).

Take `C/C(=N\NC(=O)c1nnn(-c2nonc2N)c1C(C)C)c1ccncc1`: the “activity change, negative = inhibition” value is -3.27% (inactive).

On to `COc1ccc(/C=N/NC(=O)Nc2cccc3nsnc23)cc1OC`, for which the “activity change, negative = inhibition” value is 12.9% (inactive).

With `COc1ccc(CNC(C)CCc2ccccc2)cc1` (stereo not given), the “activity change, negative = inhibition” value is -3.43% (inactive).

As to `CCOc1ccc(NC(=O)CN(C)C(=O)c2ccc(N3CCCC3)c([N+](=O)[O-])c2)cc1OCC`, the “activity change, negative = inhibition” value is 4.14% (inactive).

With `COc1cccc(N2CCN(C(=S)Nc3cc(C)cc(C)c3)CC2)c1`, the “activity change, negative = inhibition” value is -4.49% (inactive).

In the case of `CC(CCCC(C)(C)O)NC(=O)c1ccc2oc(CCc3ccccc3)nc2c1` (stereo not given), the “activity change, negative = inhibition” value was 1.71% (inactive).

Take `COc1ccc(NC(=O)CCc2nnc3ccc(N4CCC(C)CC4)nn23)cc1OC`: the “activity change, negative = inhibition” value was -0.697% (inactive).

As for `O=C(O)c1cccc(NC(=S)N/N=C/c2cccnc2)c1`, the “activity change, negative = inhibition” value is -3.91% (inactive).

`CCc1cccc2c(C(=O)COC(=O)c3ccc([N+](=O)[O-])s3)c[nH]c12`: the “activity change, negative = inhibition” value is 4.77% (inactive).

Regarding `CNC(=S)N/N=C/c1ccc(-c2cccc(C(=O)O)c2)o1`, the “activity change, negative = inhibition” value was -2.88% (inactive).

In the case of `CCOc1ccc(NC(=O)CCCNC(=O)Cn2cnc3sc(C)c(C)c3c2=O)cc1`, the “activity change, negative = inhibition” value was -1.07% (inactive).

Consider `CCC(=O)n1nc(-c2cccnc2)nc1NCc1cccs1`, for which the “activity change, negative = inhibition” value is -3.19% (inactive).

As to `COc1ccc(N=Cc2c(O)ccc3ccccc23)cc1`, the “activity change, negative = inhibition” value was 69.2% (inactive).

The record behind these values is PubChem BioAssay AID493083 (Broad Institute, 2011).
